HEK293 viab: GF-AFC viability counterscreen for inhibitors of alpha-synuclein gene (SNCA) expression; HEK-293-SNCA-luc viability, GF-AFC fluorescence, 24 h; Potency, µM (top dose mostly 57.1 µM), for inactives: at the top dose activity change, negative = cytotoxicity, actives largely listed as cytotoxic; 150,000 tested, 0.12% active;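 also: potency is read from the fitted curve at half-maximal effect; 0% = DMSO-treated cells and -100% = medium-only wells without cells; nearly all actives have a fitted effect of over 30% in size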
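HEK-293-SNCA-luc cells (1500/well) plated 24 h, then exposed 24 h to a dilution series; GF-AFC added 30 min at 37C, fluorescence 405/540 nm; normalised to medium-only and DMSO wells, Hill fit.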
SNCA expr inh: Primary qHTS assay for inhibitors of alpha-synuclein gene (SNCA) expression; HEK-293 SNCA-luciferase knock-in, luminescence, 24 h; Potency, µM (highest dose often 57.2 µM), for the others: at the top dose activity change, negative = inhibition, actives largely listed as inhibitors; 140,000 tested, 0.17% active; AID 1671194, 2021;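 also: potency is read from the fitted curve at half-maximal effect; plate controls were DMSO cells for no effect and cell-free wells for full effect; nearly all actives have a fitted effect of over 45% in size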
KDM5B inhibitor: Primary screen for KDM5B Histone Demethylases FDH-coupled qHTS. Lysine-specific demethylase 5B (Homo sapiens), Q9UGL1. KDM5B demethylase, FDH-coupled NADH fluorescence (FDH is formaldehyde dehydrogenase). Potency, µM (highest dose often 57.7 µM), most hits filed as inhibitors. 220,000 tested, 2.6% active; also: potency is read from the fitted curve at half-maximal effect; 0% is about no effect; nearly all actives have a fitted effect of over 70% in size
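Compound dilutions met 200 nM (final) KDM5BΔAP for 10 min at room temperature before substrate addition. The substrate mix held 12.5 µM H3K4me3 with cofactors 25 µM α-ketoglutarate and 50 µM Fe²⁺. NADH signal gain over 30 min defined activity.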
IP6K1 inhibitor: Primary qHTS assay for small molecule inhibitors of Inositol hexaphosphate kinase 1 (IP6K1); activity change, % (series mostly up to about 58 µM); 140,000 tested, 0.81% active; Inositol hexakisphosphate kinase 1 (Homo sapiens), Q92551; IP6K1 kinase, ADP-Glo luminescence, 2 h; active compounds read low; AID 1645851, 2021; in the data active = activity change below about -25%; also: % is scaled to controls: 0 for no effect and ±100 for the full control effect
Target sequence (Q92551 whole entry, looked up): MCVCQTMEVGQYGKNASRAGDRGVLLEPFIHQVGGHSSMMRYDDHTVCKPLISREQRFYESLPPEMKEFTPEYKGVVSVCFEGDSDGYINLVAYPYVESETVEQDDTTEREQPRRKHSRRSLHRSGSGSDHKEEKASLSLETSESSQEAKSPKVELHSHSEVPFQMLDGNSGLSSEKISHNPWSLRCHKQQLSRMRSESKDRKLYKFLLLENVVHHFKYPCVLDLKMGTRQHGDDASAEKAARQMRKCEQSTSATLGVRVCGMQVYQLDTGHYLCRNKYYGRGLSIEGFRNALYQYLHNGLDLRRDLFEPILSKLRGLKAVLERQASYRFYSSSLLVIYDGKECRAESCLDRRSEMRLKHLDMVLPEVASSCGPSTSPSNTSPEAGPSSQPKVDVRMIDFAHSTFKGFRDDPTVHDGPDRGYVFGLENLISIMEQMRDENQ
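ADP-Glo luminescence measures ADP made by human IP6K1 during a 2 h RT reaction with ATP/IP6 (mix at 1.3 mM/130 uM); top library doses 57.5 and 19.1 uM final.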
IP6K1 conf: Confirmatory qHTS assay for small molecule inhibitors of Inositol hexaphosphate kinase 1 (IP6K1); recombinant IP6K1 kinase, ADP-Glo luminescence, 2 h; 1,200 tested, 13% active; AID 1645852, 2021; shares compounds with IP6K1 inhibitor; Potency, µM (top dose mostly 49 µM), inactives show top-dose activity change, negative = inhibition, actives largely listed as inhibitors; also: potency is read from the fitted curve at half-maximal effect; % is scaled to controls: 0 for no effect and ±100 for the full control effect; nearly all actives have a fitted effect of over 65% in size
The depositor's hits bear a star; i = inactive; ? = inconclusive; nt = no result shown; [ ] = another dose, or the depositor's remark. This is a sample that favours compounds with a hit; in the whole collection about 3% have one here. Unless noted, calls follow the shape of the dose curve; as a rule, active = well fitted curve in the direction sought with a large enough effect; inconclusive = small, poorly fitted or top-dose-only effect, or another doubt; inactive = no such curve, though single readings can be large; an effect the other way counts as inactive or inconclusive.

SMILES | HEK293 viab | SNCA expr inh | KDM5B inhibitor | IP6K1 inhibitor | IP6K1 conf
O=C(c1cc2ccccc2[nH]1)N1CCC2(CC1)CN(c1ncccn1)CC2CO (stereo not drawn) | -16% | 13% | ? | 0 | nt
O=C(NCCc1ccccc1)OCc1ccccc1 | nt | nt | i | nt | nt
CCN(CCCNC(=O)c1cc(Nc2ccc(OC)cc2OC)nc2ccccc12)c1cccc(C)c1 | -4% | 3% | ? | -36* | -2%
CCNc1ncnc2sc3c(c12)CCN(C(=O)NCCOC)C3 | -3% | ? | 28µM* | 12 | nt
CNC(=O)c1cc(C2CC2)nc2c1c(C1CCCN1[S+](=O)([O-])c1ccccc1)nn2C (stereo not drawn) | nt | nt | nt | 2 | nt
CC(C(=O)N(C)CC(=O)Nc1ccccc1C(F)(F)F)N(C)Cc1cccc(F)c1 (stereo not drawn) | nt | nt | i | nt | nt
CCCCCCCCn1cc(CN(CC)CC)c2cc(-c3cnc(N)nc3)ccc21 | ? | nt | nt | -35* | ?
CC(C)CCC1=NC2(CCN(C(=O)CCN3CCCCC3=O)CC2)C(=O)N1 | -3% | -6% | i | -35* | -14%
Cc1oc2ncn(CC(C)C)c(=O)c2c1C(=O)NCCCN(Cc1ccccc1)C(C)C | 2% | 21% | i | -29* | -3%
O=C1CC(c2noc(-c3ccccc3)n2)CN1c1ccc(Cl)cc1 (stereo not drawn) | 2% | -7% | i | -2 | nt
CNC(=O)c1noc(CNC(=O)C(c2cccc(F)c2)N(C)C)n1 (stereo not drawn) | -24% | -12% | i | 8 | nt
CN(Cc1ccccc1)Cc1nnc2cc(-c3nc(-c4ccccc4)no3)ccn12 | -5% | 45% | 28µM* | 19 | nt
CNC(=O)c1cc(C2CC2)nc2onc(C3CCN(C(=O)Nc4ccc(Cl)cc4)CC3)c12 | nt | nt | nt | 15 | nt
O=C(NCc1ccc(F)cc1)C1CCCN(Cc2cccc(-c3ccc(F)cc3F)c2)C1 (stereo not drawn) | -1% | -21% | nt | -16 | nt
COc1ccc(C(=O)Nc2ccc(NC(=O)c3cccs3)cc2)cc1OC | ? | -1% | ? | -56* | 0%
O=C1CC(c2ccc(F)cc2)c2c(c3ccccc3[nH]c2=O)O1 (stereo not drawn) | 5% | -29% | ? | -28* | 13%
CN(C)c1ccc(C(=O)NC2CCCN(c3cc(-c4ccccc4)[nH]n3)C2)cc1 (stereo not drawn) | -26% | 29% | i | 7 | nt
CN(c1ccccc1)c1cc(=O)c2ccnc(-c3cncnc3)c2o1 | 9%[87.6 µM] | -28%[87.6 µM] | ? | -26* | 8%
C=C(C)C(=O)O[C@H]1C[C@@](C)(O)C2(O)CCC(C)(/C=C3/OC(=O)C(COC)=C31)O2 (stereo partly drawn) | 15µM* | nt | nt | 2 | nt
O=C(Cc1cccc(Cl)c1)N1CCN(c2ccc3nnc(C4CC4)n3n2)CC1 | nt | nt | nt | 23 | nt
Cn1cc(-c2cnc3[nH]cc(CC(=O)Nc4ccccc4Cl)c3c2)cn1 | 6%[87.6 µM] | 44%[87.6 µM] | 32µM* | -26* | ?
CCc1ccc(NC(=O)CN(c2ccc(OC)cc2)S(=O)(=O)c2c(C)[nH]c(=O)[nH]c2=O)cc1 | 14% | -17% | i[11.5 µM] | -31* | -3%
O=C(c1cc2ccc3cccnc3c2[nH]1)N1CCCCC1 | -2% | ? | i | -17 | nt
CC1(COc2ccccc2)COc2ccc(C(=O)Nc3ccc4[nH]ccc4c3)cc2N1 (stereo not drawn) | -22%[87.6 µM] | -24%[87.6 µM] | ? | 3 | nt
Cc1ccc(-c2ccc3nnc(CNC(=O)C4CCCCC4)n3n2)cc1 | 9% | -3% | ? | 48 | nt
SMILES | HEK293 viab | SNCA expr inh | KDM5B inhibitor | IP6K1 inhibitor | IP6K1 conf
Cc1cccc(NC(=O)c2cc(-c3ccc[nH]3)n[nH]2)c1 | 6% | 47% | ? | -9 | ?
O=C(O)C1CCc2nnc(C3CCCN(C(=O)c4ccc5c(c4)OC(F)(F)O5)C3)n21 (stereo not drawn) | 5% | 29% | i | 13 | nt
O=C(c1ccc2c(c1)OCO2)N1CCC2(CC1)C(=O)Nc1ccccc12 | -5% | -9% | i | -33* | ?
CCNc1nc2c(s1)C(c1cccc(F)c1)CC(=O)N2 (stereo not drawn) | 0% | -1% | 25µM* | -71* | 16µM*
O=C(c1nc(-c2ccc(Cl)nc2)c2ccccn12)N1CCN(c2ncccn2)CC1 | 4% | 44% | ? | -8 | nt
Cc1noc2c(-c3cccnc3)cc(-c3cccs3)nc12 | -8%[87.6 µM] | -29%[87.6 µM] | ? | 6 | nt

Screening results from PubChem BioAssay.
